Assay results as given in PubChem BioAssay.

What was measured:
[1] = inhibitors of PAF-induced NFkB signaling in CF airway cells, dose response, cell-based, uHTS hits, panel, cytotoxicity readout (AID 624344); conditions: CF bronchial epithelial cells, PAF-induced NFkB reporter inhibition, with PAF, run 1; at 79 µM (top of the series) unless noted
[2] = as above; conditions: CF bronchial epithelial cells, PAF-induced NFkB reporter inhibition, with PAF, run 2; at 79 µM (top of the series) unless noted
[3] = molecular target: Tumor necrosis factor receptor superfamily member 10B (Homo sapiens) (UniProt O14763); test: caspase-8 TRAIL sensitization, hit retest, confirmation, cell-based, NB7+caspase-8, with/without TRAIL, luminescence panel (AID 651596); conditions: NB7 neuroblastoma + caspase-8, TRAIL sensitization, luminescence viability, with TRAIL, mean of runs, at 10 µM, stronger effect = higher value
Chain of Tumor necrosis factor receptor superfamily member 10B (Homo sapiens) (O14763 whole entry, looked up): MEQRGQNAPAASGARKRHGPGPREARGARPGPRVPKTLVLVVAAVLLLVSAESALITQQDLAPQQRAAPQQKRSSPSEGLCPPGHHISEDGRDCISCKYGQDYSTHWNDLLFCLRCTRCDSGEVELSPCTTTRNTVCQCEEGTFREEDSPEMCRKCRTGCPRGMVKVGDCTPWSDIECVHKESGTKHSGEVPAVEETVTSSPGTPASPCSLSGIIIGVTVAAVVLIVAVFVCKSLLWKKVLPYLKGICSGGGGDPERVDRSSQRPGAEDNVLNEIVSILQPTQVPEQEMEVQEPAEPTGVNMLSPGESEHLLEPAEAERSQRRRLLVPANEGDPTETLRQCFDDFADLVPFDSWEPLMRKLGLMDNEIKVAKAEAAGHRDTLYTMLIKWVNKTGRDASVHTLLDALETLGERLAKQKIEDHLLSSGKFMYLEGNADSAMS

[4] = as above; conditions: NB7 neuroblastoma + caspase-8, without TRAIL, luminescence viability, without TRAIL, mean of runs, at 10 µM
[5] = test system: Cytotoxicity; test: inhibitors of PAF-induced NFkB signaling in CF airway cells, dose response, cell-based, uHTS hits, panel, cytotoxicity readout (AID 624344); conditions: CF bronchial epithelial cells; run 1, at 19.8 µM (top of the series)

Cc1ccc(N=Cc2cc3c(cc2O)OC(N)=C(C#N)C3c2ccccc2)cc1 (configuration not stated)
inhibition [1]: 79.8% | inhibition [2]: 60.7%

Cc1cccc(N2CCN(C(=O)CCn3c(=S)[nH]c4cc5c(cc4c3=O)OCO5)CC2C)c1 (configuration not stated)
inhibition [1]: 109% | inhibition [2]: 93.9%

Cc1c(Cl)cccc1NC(=O)COC(=O)c1c2c(nc3ccccc13)CCN(Cc1ccccc1)C2
inhibition [1]: 72.2% | inhibition [2]: 97.3%

CC(C)C[C@@H](CN1CCC[C@@H]1CN1C(=S)NC[C@@H]1Cc1ccc(O)cc1)N1C[C@H](Cc2ccc(O)cc2)N(CC2CCCCC2)C1=S
inhibition [1]: 105% | inhibition [2]: 118%

COc1ccc(OC)c(Nc2ncnc3ccc(Br)cc23)c1
inhibition [1]: 98.3% | inhibition [2]: 97.5%

COc1ccc(-c2csc(NC3OC(=O)c4c3ccc(OC)c4OC)n2)cc1OC (configuration not stated)
inhibition [1]: 109% | inhibition [2]: 100%

CCOC(=O)C1=C(C)Nc2ccccc2N=C1NC(=O)c1oc2ccccc2c1COC
inhibition [1]: 90.5% | inhibition [2]: 101%

CC1(Cc2ccc(Cl)cc2)C(=O)Nc2ccc(-c3cccnc3)cc21 (configuration not stated)
inhibition [1]: 107% | inhibition [2]: 102%

Brc1cccc(CSc2nnc(-c3ccncc3)o2)c1
inhibition [1]: 105% | inhibition [2]: 99%

CC(=O)c1ccc(-c2cnc3c(NC=O)cc(-c4ccc(C(=O)NC5CC5)cc4)cn23)cc1
inhibition [1]: 99.5% | inhibition [2]: 104%

O=C(COc1ccc(Cl)cc1)Nc1ncc([N+](=O)[O-])s1
inhibition [1]: 115% | inhibition [2]: 83.3%

Cn1c(Sc2ccc(Br)cc2)c(C=O)c2ccccc21
inhibition [1]: 108% | inhibition [2]: 112%

Oc1ccc(Cl)cc1Cc1cc(Cl)ccc1O
inhibition [1]: 103% | inhibition [2]: 107%

COc1ccc(-c2cn[nH]c2-c2ccc(OCc3ccccc3F)cc2O)cc1OC
inhibition [1]: 113% | inhibition [2]: 98.3%

O=C1/C(=C/c2cccnc2)CCc2c1[nH]c1ccccc21
inhibition [1]: 103% | inhibition [2]: 109%

CCOc1cccc(-c2nnc3sc(C4CCCCC4)nn23)c1
inhibition [1]: 102% | inhibition [2]: 116%

Cc1cc(C)c2nc(C(F)(F)F)c(C#N)c(N)c2c1
inhibition [1]: 97.7% | inhibition [2]: 90.1%

Cc1cccc(NC(=O)Nc2ccc(C#N)cc2)n1
inhibition [1]: 103% | inhibition [2]: 113%

Cc1nnc(SCC(=O)N2CCC(c3noc4ccc(F)cc34)CC2)s1
inhibition [1]: 101% | inhibition [2]: 112%

Cc1ccccc1C(=O)N1CCN(c2ccc(NC(=O)CSc3ccc(Cl)cc3)cc2)CC1
inhibition [1]: 77.6% | inhibition [2]: 71.9%

COc1ccc(-c2cn[nH]c2-c2ccc(OCc3ccc([N+](=O)[O-])cc3)cc2O)cc1
inhibition [1]: 105% | inhibition [2]: 115%

CC1(Cc2ccc(F)cc2)C(=O)Nc2ccc(-c3cccnc3)cc21 (configuration not stated)
inhibition [1]: 98.2% | inhibition [2]: 108%

CCN(c1ccc(OC)cc1)c1ncnc2nc[nH]c12
inhibition [1]: 108% | inhibition [2]: 98%

O=C(COC(=O)c1c2c(nc3ccccc13)CCN(Cc1ccccc1)C2)Nc1c(F)cccc1F
inhibition [1]: 79.5% | inhibition [2]: 74%

C#CCN(C[C@@H]1[C@@H](OC(=O)NCc2ccco2)[C@@H](OC(=O)NCc2ccco2)Cn2c(=O)ccc(=O)n21)S(=O)(=O)c1ccc(C)cc1
inhibition [1]: 98.7% | inhibition [2]: 111%

CCCCN(CCCC)c1ncnc2nc[nH]c12
inhibition [1]: 102% | inhibition [2]: 118%

COCCNc1nc(Oc2cncc(Cl)c2)c2sccc2n1
inhibition [1]: 100% | inhibition [2]: 115%

O=C(CCl)N(Cc1cc(=O)[nH]c2ccccc12)c1ccccc1
inhibition [1]: 68.3% | inhibition [2]: 83.6%

Cc1nn(-c2ccccn2)c2c1-c1nc(N)ncc1CC2
inhibition [1]: 98.6% | inhibition [2]: 102%

CC(C)(C)c1nc(NC(=O)Nc2ccccc2)sc1Br
inhibition [1]: 107% | inhibition [2]: 103%

O=C(COC(=O)c1ccc2[nH]c3c(c2c1)CCCC3)Nc1ccccc1Cl
inhibition [1]: 65.7% | inhibition [2]: 69.7%

Cc1ccc2c(c1)C(=O)C(=O)N2Cc1ccc(C(F)(F)F)cc1
inhibition [1]: 111% | inhibition [2]: 100%

C=C1C(=O)O[C@@H]2[C@H]1CC[C@H](C)[C@]1(O)CCC(=O)[C@@]21C
inhibition [1]: 101% | inhibition [2]: 108%

S=c1[nH]nc(-c2ccncc2)n1/N=C/C(Cl)=C\c1ccccc1
inhibition [1]: 101% | inhibition [2]: 109%

COc1ccccc1NS(=O)(=O)c1ccc(-c2cnc(C3CC3)o2)cc1
inhibition [1]: 82.8% | inhibition [2]: 97.8%

COc1ccc(C(=O)N[C@H](C(=O)Nc2nc3ccccc3[nH]2)C(C)C)cc1
inhibition [1]: 99.8% | inhibition [2]: 102%

CCc1ccc(Nc2n[n+](-c3ccccc3)c(-c3c(Cl)cccc3Cl)s2)cc1
inhibition [1]: 116% | inhibition [2]: 101%

COc1ccc(COc2cc(-c3cccc(OC)c3)nc3ccc(NC(=O)c4cccnc4)cc23)cc1
inhibition [1]: 98.7% | inhibition [2]: 95.2%

C=CCOc1c(OC)cc(/C=N/Nc2cccc(C(=O)O)c2)c(Br)c1Br
inhibition [1]: 103% | inhibition [2]: 105%

CCC(=O)c1ccc(O)c(CC=C(C)C)c1
inhibition [1]: 114% | inhibition [2]: 97.8%

Cc1cccc(NC(=O)c2cc(-c3ccc(C)s3)nc3ccccc23)n1
inhibition [1]: 98.5% | inhibition [2]: 95.4%

CC(C)OC(=O)c1cccc(C(=O)Nc2cccc(NC(=O)c3cccc(C(=O)OC(C)C)n3)n2)n1
inhibition [1]: 103% [at 9.88 µM] | inhibition [2]: 109% [at 19.8 µM]

Cc1ccc2nc(SCC(=O)Nc3cc(C(F)(F)F)ccc3N3CCOCC3)[nH]c2c1
inhibition [1]: 81.3% | inhibition [2]: 48.5%

O=C(CCS(=O)(=O)c1ccccc1)N(CCCN1CCOCC1)c1nc2c(F)cccc2s1
inhibition [1]: 97.5% | inhibition [2]: 95.9%

NC(N)=NN=C(c1ccc(F)cc1)c1ccc(C(F)(F)F)cc1
inhibition [1]: 108% | inhibition [2]: 117%

COc1ccc(OC)c(C2CC(=O)c3c([nH]c(C(=O)OC(C)C)c3C)C2)c1 (configuration not stated)
inhibition [1]: 51.7% | inhibition [2]: 64.2%

CCCC1/C(=N/O)CC(c2ccccc2)NC1c1ccccc1 (configuration not stated)
inhibition [1]: 106% | inhibition [2]: 98.7%

FC(F)Sc1ccc(NC(=S)NCC2CCCCC2)cc1
inhibition [1]: 106% | inhibition [2]: 112%

COc1ccc(-n2cc(-c3ccccc3)c3c(N4CC(C)OC(C)C4)ncnc32)cc1 (configuration not stated)
inhibition [1]: 102% | inhibition [2]: 102%

COc1cccc(/C=N/n2c(C3CCCCC3)n[nH]c2=S)c1
inhibition [1]: 97.2% | inhibition [2]: 106%

CC(=O)Nc1ccc(-c2ccnc3c2CC(C(=O)NCc2ccccc2)O3)cc1 (configuration not stated)
inhibition [1]: -53.5% | inhibition [2]: -72.7%

COc1ccc(S(=O)(=O)c2c(O)c3ccc(C(=O)Nc4ccccc4Cl)cc3[nH]c2=O)cc1
inhibition [1]: 96.9% | inhibition [2]: 106%

CCCCCCc1cc2cc(C(=O)Nc3ccccc3OC)c(=O)oc2cc1O
inhibition [1]: 2.45% | inhibition [2]: 66.2%

C=C1C(=O)C2=CC1CCC(=O)C1(C)CCC(OC(C)=O)C(C)(C)C1CC2O (configuration not stated)
inhibition [1]: 94.6% | inhibition [2]: 107%

Cc1ccnc(NC(=O)Cc2ccc(-c3ccccc3)cc2)c1
inhibition [1]: 111% | inhibition [2]: 105%

NS(=O)(=O)c1ccc(CCNC(=O)c2ccc(C#CC3(O)CCCCC3)cc2)cc1
inhibition [1]: 105% | inhibition [2]: 102%

CCOc1cc2c(cc1O)C(=NOC)CC1C2CCC2(C)C(O)CCC12 (configuration not stated)
inhibition [1]: 74% | inhibition [2]: 94.3%

CC(C)(C)OC(=O)NCC(=O)Oc1cc2oc(=O)cc(-c3ccccc3)c2cc1Cl
inhibition [1]: 117% | inhibition [2]: 104%

NC(=O)c1sc2nc3c(c(-c4ccco4)c2c1N)CCCC3
inhibition [1]: 114% | inhibition [2]: 101%

CCN(CC(=O)Nc1ccc(OC)cc1)C(=O)c1cc(-c2cccs2)nn1-c1ccccc1
inhibition [1]: 99.6% | inhibition [2]: 98.4%

O=C(Nc1ccc(Oc2ccc(NC(=O)Nc3ccc([N+](=O)[O-])cc3)cc2)cc1)Nc1ccc([N+](=O)[O-])cc1
inhibition [1]: 101% | inhibition [2]: 114%

Cc1cccc(C(=O)N2[C@@H](C(C)C)COc3cc(Br)ccc3S2(=O)=O)c1
inhibition [1]: 102% | inhibition [2]: 93.6%

O=S(=O)(CC(CN1CCCC1)N1CCCC1)c1ccc2ccccc2c1 (configuration not stated)
inhibition [1]: 96.4% | inhibition [2]: 92.7%

C[C@H]1Cn2cnc(C(=O)Nc3cccc(Cl)c3)c2C(=O)N1
inhibition [1]: 105% | inhibition [2]: 104%

Cc1ccc(N(C)C(=O)c2cc(S(=O)(=O)N3CCCCC3)c[nH]2)cc1
inhibition [1]: 93.5% | inhibition [2]: 79%

C[C@@H]1CN([C@H](C)CO)C(=O)c2cc(NC(=O)Nc3ccc(C(F)(F)F)cc3)ccc2O[C@H]1CN(C)S(=O)(=O)c1cccs1
inhibition [1]: 113% | inhibition [2]: 96.8%

CCc1ccccc1NC(=O)CN(C)C(=O)Cn1ncc(Cl)c(Cl)c1=O
inhibition [1]: 102% | inhibition [2]: 101%

COc1cccc(-c2cnc3c(NC=O)cc(-c4ccc(OC)cc4OC)cn23)c1
inhibition [1]: 98.2% | inhibition [2]: 86.1%

COc1ccc(-c2oc3ccc(-c4ccc(OC)nc4)cc3c2C#CC2(O)CCCCC2)cc1
inhibition [1]: 103% | inhibition [2]: 103%

C=C(c1ccc2nc(NC(=O)OC)[nH]c2c1)c1cccs1
inhibition [1]: 101% | inhibition [2]: 110%

COCCCN=C1NN=C(c2cc(C)n(Cc3ccccc3Cl)c2C)CS1
inhibition [1]: 88.6% | inhibition [2]: 106%

c1ccc(-c2nc3nonc3nc2-c2ccccc2)cc1
inhibition [1]: 102% | inhibition [2]: 109%

O=S1(=O)CCC(NC(=S)SCCOc2ccccc2)C1 (configuration not stated)
inhibition [1]: 99.3% | inhibition [2]: 108%

Cc1ccc(NC(=O)/C=C/c2ccco2)nc1
inhibition [1]: 95.8% | inhibition [2]: 99.8%

Cc1ccc(C(=O)Nc2cccc(C(F)(F)F)c2)cc1NC(=O)c1nccnc1N
inhibition [1]: 75.2% | inhibition [2]: 76% | activity [3]: 50.6% | activity [4]: 39%

C=C1C(=O)C23C(O)C1CCC2C12COC3(O)C(O)C1C(C)(C)CCC2O (configuration not stated)
inhibition [1]: 87.7% | inhibition [2]: 76.9%

COc1ccc(NC(=O)c2cc3c(-c4ccc(OC)c(OC)c4)nn(C)c3s2)cc1OC
inhibition [1]: 107% | inhibition [2]: 101%

Cc1cc(C)c(O)c(CN(C)Cc2cc(Cl)cc(Cl)c2O)c1
inhibition [1]: 109% | inhibition [2]: 101% | inhibition [5]: 12%

COc1ccc(N=Cc2cc3c(cc2O)OC(N)=C(C#N)C3c2ccccc2)cc1 (configuration not stated)
inhibition [1]: 76.8% | inhibition [2]: 47.7%

O=S(=O)(Nc1nc2ccccc2nc1N1CCN(c2ccccc2F)CC1)c1ccc(Cl)cc1
inhibition [1]: 96.7% | inhibition [2]: 111%

O=C(Nc1ccccc1)c1cc2ccccc2c(=O)s1
inhibition [1]: 50.8% | inhibition [2]: 85.2%

O=c1c(-c2c(O)cc(O)c3c2O[C@H](c2ccc(O)cc2)CC3)c(-c2ccc(O)cc2)oc2cc(O)cc(O)c12
inhibition [1]: 105% | inhibition [2]: 102%

COc1ccc(N(Cc2cc(=O)[nH]c3ccccc23)C(=O)CCl)cc1
inhibition [1]: 92.3% | inhibition [2]: 88.4% | activity [3]: 99.3% | activity [4]: 99.5%

CCOC(=O)C1(C(=O)OCC)COC(=O)C1CN1Cc2cc3ccccc3nc2C1 (configuration not stated)
inhibition [1]: 65.1% | inhibition [2]: 65.6%

O=C(Nc1ccccc1)Nc1ncc([N+](=O)[O-])s1
inhibition [1]: 108% | inhibition [2]: 96.7%

Cc1cccc(CS(=O)(=O)c2ncc(Cl)c(C(=O)NCc3ccccc3)n2)c1
inhibition [1]: 92.1% | inhibition [2]: 88.2%
